Here are results for 10 molecules from the supplement of paper PMC7411640.

The test system of this experiment is MDA-MB-468. Description: phospho-S6 immunofluorescence (DAPI-normalised), per-plate z-score; higher = higher phospho-S6 signal (less pathway suppression). The note with it: 24 h. On the procedure: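 GPCR-targeted compound library (MedChemExpress HY-L006) tested on MDA-MB-468 PTEN-null TNBC cells in 384-well plates at 0.1, 1 or 10 uM, combined with vehicle, GDC0941 450 nM or lapatinib 1 uM, for 24 h. Phospho-S6 (S240/244) immunofluorescence normalised to DAPI and expressed as a per-plate z-score; values are the mean of biological triplicates.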

The structures appear in SMILES notation. Where a name gives a salt, the structure may show the parent alone.

Take `CC(C)(C)NCC(O)c1ccc(O)cc1Cl` (stereo not given) (compound 10 µM): the “phospho-S6 immunofluorescence (z-score)” value reads like this: (co-treatment: GDC0941 450 nM) 0.77; (co-treatment: lapatinib 1 uM) 0.7; (co-treatment: vehicle) 0.14.
For the molecule `CCCC(C)(C)c1ccc2c(c1)OC(C)(C)[C@@H]1CC=C(C)C[C@@H]21` (compound 10 µM), the “phospho-S6 immunofluorescence (z-score)” value runs as follows: (co-treatment: GDC0941 450 nM) 2.38; (co-treatment: lapatinib 1 uM) 1.8; (co-treatment: vehicle) 2.21.
On the same counts, the results for `CN1[C@@H]2C[C@@H](OC(=O)[C@H](CO)c3ccccc3)C[C@H]1[C@@H]1O[C@@H]12` [Scopolamine (hydrobromide)] (compound 10 µM) are -1.4, -0.16 and 0.68.
The matching figures for `C[C@@H]1CN(Cc2ccc(F)cc2)CCN1C(=O)COc1ccc(Cl)cc1NC(N)=O` (compound 10 µM): -3.5, -6.96 and -8.26.
In the case of `CNCC(=O)c1ccc(O)c(O)c1` [Adrenalone (hydrochloride)] (compound 10 µM), the “phospho-S6 immunofluorescence (z-score)” value (co-treatment: GDC0941 450 nM) was determined as 0.18, the “phospho-S6 immunofluorescence (z-score)” value (co-treatment: lapatinib 1 uM) was found to be 1.2 and the “phospho-S6 immunofluorescence (z-score)” value (co-treatment: vehicle) was found to be 0.39.
Consider `Cc1cccc(Cc2c[nH]cn2)c1C` [Detomidine (hydrochloride)] (compound 10 µM), for which the “phospho-S6 immunofluorescence (z-score)” value is, setting by setting: (co-treatment: GDC0941 450 nM) -1; (co-treatment: lapatinib 1 uM) 0.28; (co-treatment: vehicle) 0.19.
`C[C@H]1CNCCc2ccc(Cl)cc21` [Lorcaserin (Hydrochloride)] (compound 10 µM): the “phospho-S6 immunofluorescence (z-score)” value by setting is: (co-treatment: GDC0941 450 nM) -1; (co-treatment: lapatinib 1 uM) -0.25; (co-treatment: vehicle) -0.95.
Take `O=C1Nc2ccccc2C2(CCN(CCc3ccc(C(F)(F)F)cc3)CC2)O1` (compound 10 µM): the “phospho-S6 immunofluorescence (z-score)” value (co-treatment: GDC0941 450 nM) is -3.3, the “phospho-S6 immunofluorescence (z-score)” value (co-treatment: lapatinib 1 uM) was -4.41 and the “phospho-S6 immunofluorescence (z-score)” value (co-treatment: vehicle) is -4.38.
Consider `O=C(O[C@H]1CN2CCC1CC2)N(Cc1cc(F)c(F)c(F)c1)c1cccc(F)c1` [Tarafenacin (D-tartrate)] (compound 10 µM), for which the “phospho-S6 immunofluorescence (z-score)” value is 0.34 (co-treatment: GDC0941 450 nM), -1.58 (co-treatment: lapatinib 1 uM) and 1.05 (co-treatment: vehicle).
The matching figures for `O=C(O[C@H]1C[C@H]2CC[C@@H](C1)[N+]21CCCC1)C(O)(c1ccccc1)c1ccccc1` [Trospium (chloride)] (compound 10 µM): -0.76, 0.26 and -1.07.
